# Target: Beta Lactamase (Pseudomonas aeruginosa) (UniProt Q932Y6)
# Experiment: Late stage assay provider results from the probe development efforts to identify selective inhibitors of VIM-2 metallo-beta-lactamase: VIM-2-transformed E. coli growth inhibition in the presence of imipenem (synergy).
# Type: functional
smiles,measurement,value
O=c1[nH]c2c(s1)[C@H](c1cccnc1)[C@H]1C3CC[C@@H](C3)[C@H]1S2,MIC,> 100 µM (active)
